Among all 97,000 compounds or so, about 210 (0.22%) were called active. Rule as the data show it: active = inhibition above about 45%; inactive = the rest. What follows is part of a selection rich in actives, with near analogues and random picks from the rest.
Biological target: Sphingosine 1-phosphate receptor 2 (Homo sapiens) (UniProt O95136)
Assay: human S1P2 receptor antagonists, primary screen, cell-based (AID 736);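 also: CRE beta-lactamase reporter cells expressing human S1P2 stimulated with S1P; 0% = agonist at EC80 alone and 100% = agonist plus reference antagonist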
Conditions: cell-based S1P2 antagonist assay, at 5 µM, active compounds read high

Sequence of Sphingosine 1-phosphate receptor 2 (Homo sapiens) (O95136 whole entry, looked up): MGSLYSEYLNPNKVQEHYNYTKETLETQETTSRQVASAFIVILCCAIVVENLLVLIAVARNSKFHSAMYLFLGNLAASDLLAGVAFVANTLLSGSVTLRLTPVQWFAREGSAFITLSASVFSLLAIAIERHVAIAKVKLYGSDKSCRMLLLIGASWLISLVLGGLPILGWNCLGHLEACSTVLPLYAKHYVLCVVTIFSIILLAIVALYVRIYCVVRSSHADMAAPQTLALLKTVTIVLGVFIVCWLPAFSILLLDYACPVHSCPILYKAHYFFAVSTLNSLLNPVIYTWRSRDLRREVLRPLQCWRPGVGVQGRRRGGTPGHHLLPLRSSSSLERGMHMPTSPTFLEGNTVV

inhibition, active:
CC1=C/C(=N\OS(=O)(=O)c2ccccc2)C=CC1=O 82.9%
COC(=O)CN(C(=S)Nc1ccc(Cl)cc1)C1CC(=O)N(c2ccc(OC)cc2)C1=O (centres undefined) 54.6%
O=C(Nc1ccccc1)c1nnsc1S(=O)(=O)c1ccc(Cl)cc1 61.4%
COc1ccc(NC(=O)/C(Cl)=C(/Cl)S(=O)Cc2ccc(C)cc2)cn1 (centres undefined) 98.7%
O=C(NC(Nc1nc2ccc([N+](=O)[O-])cc2s1)(C(F)(F)F)C(F)(F)F)c1ccccc1 97.3%

inhibition, inactive:
CCOC(=O)c1sc(NC(=O)CSc2nc(C)cc(C(F)(F)F)n2)c(C#N)c1C -9.87%
O=C(NNC(=O)c1cccnc1)Nc1ccccc1 8.67%
CCOC(=O)c1cc2ccccc2nc1C -7.13%
CCC(C)NC(=O)CSC1=Nc2ccccc2C2=NC(CCC(=O)NCc3ccco3)C(=O)N12 (centres undefined) 1.95%
Clc1ccc(Cl)c(Oc2ccc(Oc3nc(Cl)ccc3Cl)cc2)n1 -3.25%
CC(N=Cc1nc(-c2ccccc2)oc1O)c1ccccc1 (centres undefined) -15.5%
Cc1noc(COc2ccccc2OCc2onc(C)c2Cl)c1Cl -6.44%
O=C(Cc1ccc(-n2c(=O)c3sccc3n(Cc3ccc(F)cc3)c2=O)cc1)NCc1ccco1 14.3%
Cc1onc(-c2ccccc2Cl)c1C(=O)OCC(=O)c1ccccc1 -10%
CCN(c1ccccc1)S(=O)(=O)c1ccc(C(=O)Nc2nccs2)cc1 -3.2%
CC(C)C(NC(=O)c1ccc(Cl)cc1)C(=O)O (centres undefined) 18.8%
CCN(CC)S(=O)(=O)c1cc([N+](=O)[O-])ccc1NNC(=O)Nc1ccccc1 -2.47%
ONC(=Nc1ccccc1)c1ccccc1Cl -2.09%
O=C(COc1ccc(Cl)cc1)NCCSc1ccccc1 -5.9%
O=C(NCCCN1CCCCC1)c1ccc2c(c1)NC(=O)C(N1CCOCC1)S2 (centres undefined) 14.6%
O=C(O)c1cccnc1NC1CCCC1 -6.46%
CC(=O)Oc1ccc(C(C)=O)c2c1OCCO2 -13%
O=C(Nc1ccn(Cc2ccccc2F)n1)c1ccc(COc2ccc(Cl)cc2Cl)o1 6.95%
COc1ccc(C(=O)Cc2cnn(-c3ccccc3)c2)c(O)c1 -22.1%
O=C(Nc1cccc2ncccc12)c1ccc(-c2ccc(Cl)cc2Cl)o1 20.4%
CCc1ccccc1NC(=O)/C(=C/c1ccccc1)c1ccccc1 9.77%
Cc1cc(O)cc(O)c1C(=O)Cc1cnn(-c2ccccc2)c1 -8.95%
Cn1nc([N+](=O)[O-])nc1Sc1ccc(C(C)(C)C)cc1 1.08%
c1ccc(CC2CCN(c3nc4ccccc4n4cnnc34)CC2)cc1 -5.6%
Cc1cc(C)cc(OCC(=O)Nc2nc3ccc([N+](=O)[O-])cc3s2)c1 4.48%
O=C(NC1CCCCC1)c1ccc(CNc2c(N3CCOCC3)c(=O)c2=O)cc1 -21.1%
CC(=O)Nc1cc(C(=O)O)ccc1S(=O)(=O)c1ccc(Cl)cc1 3.81%
CCCCCCCC(=O)NC(Nc1ccccc1OC)C(Cl)(Cl)Cl (centres undefined) -5.42%
CCOc1c(Br)cc(/C=C2\C(=O)N(CCC#N)N=C2C)cc1OC -33.3%
CCNC(=S)Nc1cccc(Cl)c1C 13.9%
CCOC(=O)c1c(NC(=O)c2ccc(N3CCOCC3)c([N+](=O)[O-])c2)sc(C)c1C -6.51%
Cc1ccc(CN(N=Nc2nonc2N)c2nonc2N)c(C)c1 -6.92%
Cc1nn(Cc2ccc(F)cc2)c(C)c1NC(=O)c1noc2c1CCc1ccccc1-2 2.56%
O=C1COc2ccc(NC(=O)N3CCN(c4ccc(F)cc4)CC3)cc2N1 9.28%
O=C(Nc1nccs1)C1CCN(S(=O)(=O)c2ccc(Cl)c(C(F)(F)F)c2)CC1 13.1%
COc1ccc(Cc2nnc(SC)[nH]c2=O)cc1 -19.6%
CN(C)c1ccc(NC(=S)N(CCc2ccccc2)C2CC(=O)N(c3c(Cl)cccc3Cl)C2=O)cc1 (centres undefined) 14.5%
O=C(Nc1cccc(-c2nc3ncccc3o2)c1)c1ccco1 -19.4%
O=C(Nc1cccc2ncccc12)C(Cl)(Cl)Cl 7.55%
Cc1ccc(-c2nc(C)sc2CC(=O)O)cc1 10.8%
O=C(NCC1CCCO1)c1ccc2ccccc2n1 (centres undefined) -13.9%
CCOc1cc(-c2cc(-c3ccc(OC)cc3)nc(N)c2C#N)ccc1O -25.8%
COc1ccc(/C=C(\NC(=O)c2ccc(OC)c(OC)c2)C(=O)NCCc2c[nH]c3ccccc23)cc1 8.6%
CCN(CC)Cc1csc2ccc(Br)cc12 -1.56%
COc1cc(N2CCCC2)c(OC)cc1/C=C(/C#N)c1cccc(Br)c1 -9.11%
CSc1nc(N(C)NC(=O)c2cccc(C)c2)c2ccccc2n1 5.9%
O=c1cc(N2CCN(Cc3ccccc3)CC2)c(-c2ccccc2)n[nH]1 11.6%
O=C1Cc2ccccc2Sc2ccc(Cl)cc21 1.39%
CCCNC(=S)N1CCC(NC(=O)C23CC4CC(CC(C4)C2)C3)CC1 22.7%
COc1ccc(-n2c(C)csc2=S)cc1 -2.06%
O=c1cc(CN2CCN(c3cccc(Cl)c3)CC2)c2cc3c(cc2o1)CCCC3 2.36%
Cc1cc(=O)[nH]c(SCc2cccc(F)c2)n1 -28.1%
CC(C)NC(=O)NC(=O)COC(=O)c1ccc(NC(=O)CC#N)cc1 -12.5%
CCN(CC)C(=O)CSc1nc2ccccc2o1 3.55%
Cc1ccc(O/C=C2\OC(=O)c3ccccc32)cc1 -18.2%
Cc1cc(C)n2nc(C(=O)NC(C)(C)C)nc2n1 -24.4%
CC(C)CCOc1ccc(C(=O)C[N+]2(C)CCOCC2)cc1 8.2%
Cc1ccc(CN(C(=O)c2sc3ccccc3c2Cl)C2CCS(=O)(=O)C2)cc1 (centres undefined) 15.7%
COc1ccc2[nH]c(=O)c(CNc3ccc(C)c(C)c3)cc2c1 17.9%
CC1CC(C)CN(CC(=O)N2c3ccccc3CCc3ccccc32)C1 (centres undefined) 3.76%
Cc1ccc(S(=O)(=O)NCCSC(C)(C)C)cc1 -2.88%
Cc1ccc(OCc2nnc(NC(=O)OCC(C)C)s2)cc1 -11.9%
O=C(Nc1ccc2c(c1)OCCO2)c1ccc(Cl)c(S(=O)(=O)N2CCCCC2)c1 -2.73%
CCN(CC)S(=O)(=O)c1ccc(N2CCOCC2)c(C(=O)O)c1 0.01%
CC(C)CC(=O)N1CCC(O)(CS(=O)(=O)Cc2ccccc2)CC1 5.12%
COc1ccc(-c2noc(CSc3ccc(C)cc3)n2)cc1 8.11%
Cc1ccc(-c2ccnc3nc(Sc4ncc(C(F)(F)F)cc4Cl)nn23)cc1 -3.44%
CC(=O)N1CCCc2cc(S(=O)(=O)CCC(=O)N3CCN(c4ccccc4)CC3)ccc21 0.06%
O=C(Nc1ccc(Cl)cc1)c1ccsn1 11.1%
Cc1ccc(-n2nc3cc(C)c(NC(=O)c4cccnc4)cc3n2)cc1 3.29%
O=c1c2ccccc2c(-c2ccc(F)cc2)nn1-c1ccc(C(F)(F)F)cc1 8.3%
COc1cc(/C=C(/NC(=O)c2ccccc2)C(=O)Nc2cccc(O)c2)c([N+](=O)[O-])cc1OC -3.81%
O=C(Nc1ccc2oc(-c3ccc4ccccc4c3)nc2c1)c1cccs1 7.93%
O=C(/C=C/c1ccc(Cl)cc1Cl)c1cccnc1 -15.8%
CCCSC(=S)NC1CCS(=O)(=O)C1 (centres undefined) 15.8%
Cc1c(C=O)c2ccccn2c1C(=O)c1ccncc1 -13%
Cc1nnsc1S(=O)(=O)Cc1ccccc1Cl 6.79%
FC(F)(F)c1cccc(NC(=S)Nc2cccc(Cl)c2)c1 -0.66%
Cc1cc(C=O)c(C)n1-c1ccc(NC2CCCCC2)c([N+](=O)[O-])c1 4.51%
O=C1CCCN1CCCNc1ncnc2c1[nH]c1ccccc12 15.4%
COc1ccc(N(CC(=O)N/N=C/c2cccc3c2OCCO3)S(=O)(=O)c2ccc(NC(C)=O)cc2)cc1 10.2%
Brc1ccc(-c2nnc(-c3ccccc3)o2)o1 -21.1%
Cc1cc2nc(SCCN3CCOCC3)[nH]c2cc1C 6.34%
COc1ccc(C2CC(=O)Nc3sc(=N)c4c(N)c(C#N)c(N)nc4c32)cc1OC (centres undefined) -38.4%
Cc1cc([N+](=O)[O-])c(N2CCC[C@@H]2C(=O)O)c([N+](=O)[O-])c1 16.9%
CC(C)(C)c1ccc(C(=O)CSc2ncn[nH]2)cc1 19.4%
Cc1nn(C(C)CC(=O)O)c(C)c1C (centres undefined) -0.29%
CCOC(=O)c1ccccc1NS(=O)(=O)c1ccc(OC)cc1 -9.6%
COc1cccc(/C=N\Nc2nncc(-c3ccccc3)n2)c1 20.6%
C=CCN(C(=O)Nc1ccc2oc(C)nc2c1)c1ccccc1 3.19%
CCn1c2ccccc2c2cc(NC(=S)N3CCOCC3)ccc21 7.28%
CC(NC(=O)C1CCC(CNc2c(N3CCOCC3)c(=O)c2=O)CC1)c1ccccc1 (centres undefined) 4.51%
C=CCO/N=C(\C)c1c(O)c(C)c(-c2ccccc2)n(-c2ccccc2)c1=O 1.26%
CC(N)C12CC3CC(CC(O)(C3)C1)C2 (centres undefined) -17.7%
COc1ccc(Cl)cc1NC(=O)CN(C)C(=O)CNC(=O)C12CC3CC(CC(C3)C1)C2 -3.56%
c1cnc(Nc2nc(-c3ccc4ccccc4c3)cs2)nc1 10.4%
Cc1ccc(CNC(=O)c2ccccc2CCc2ccccc2)cc1 -23.4%
O=C(Nc1nnc(CCOCCOCCc2nnc(NC(=O)c3ccco3)s2)s1)c1ccco1 0.16%
CCSc1nnc(NC(=O)c2ccc(C)cc2)s1 0.05%
O=C(Cc1c(O)c2ccccc2[nH]c1=O)NCc1ccccc1 2.46%
COC(=O)/C(NC(C)=O)=C(\C)c1ccc(Cl)cc1 -17.7%
Cc1ccc(S(=O)(=O)c2ccc(Oc3ccccc3)cc2)cc1 -7.17%
Cc1cc(-c2ccc(/C=N/n3cnnc3)o2)c([N+](=O)[O-])cc1C 1.7%
N=c1oc2ccccc2cc1C(=O)N/N=C/c1ccccc1 10.7%

Reference: PubChem BioAssay AID736 (The Scripps Research Institute Molecular Screening Center, 2007)
